High-throughput results as filed in PubChem.
Shown are actives, neighbours in structure and some others; about 12% of the full set was active somewhere.
L3MBTL1 inh: qHTS Assay for the Inhibitors of L3MBTL1; Lethal(3)malignant brain tumor-like protein 1 (Homo sapiens), Q9Y468; AlphaScreen L3MBTL1–H3K9me1 peptide binding; Potency, µM (titrated, usually from 57.1 µM), for the others: top-dose activity, negative = inhibition, actives largely listed as inhibitors; actives 0.66% (n = 230,000); AID 485360, 2010; further: on the % scale 0 is the no-effect control and ±100 the full control effect; nearly all actives have a fitted effect of over 60% in size
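L3MBTL1 50 nM + b-AHA-H3(1-15)K9me1 75 nM, 30 min RT; compound added, 30 min RT; streptavidin donor/Ni-chelate acceptor beads 10 ug/mL each final, 30 min RT dark; AlphaScreen read.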
G9a inh: qHTS Assay for Inhibitors of Histone Lysine Methyltransferase G9a; Histone-lysine N-methyltransferase EHMT2 (Homo sapiens), Q96KQ7; G9a H3K9 monomethylation, AlphaScreen, 2 h; Potency, µM (highest dose often 102 µM), for the others: at the highest dose activity, negative = inhibition, most hits filed as inhibitors; actives 8.8% (n = 350,000); further: on the % scale 0 is the no-effect control and ±100 the full control effect; nearly all actives have a fitted effect of over 75% in size
Target sequence (Q96KQ7 913-1193 limits assumed): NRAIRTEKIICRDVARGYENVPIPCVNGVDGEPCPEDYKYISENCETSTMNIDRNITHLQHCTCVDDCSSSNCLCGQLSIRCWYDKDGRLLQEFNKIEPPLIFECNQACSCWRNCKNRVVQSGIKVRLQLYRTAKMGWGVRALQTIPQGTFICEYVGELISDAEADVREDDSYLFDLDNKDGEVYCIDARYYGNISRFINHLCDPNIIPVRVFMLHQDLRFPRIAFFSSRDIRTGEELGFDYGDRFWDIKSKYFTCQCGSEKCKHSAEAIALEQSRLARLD
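AlphaScreen read-out: biotin-H3K9 peptide (500 nM) methylation by 20 nM enzyme with 20 uM SAM, 2 h at room temperature after 15 min compound preincubation; anti-monomethyl H3K9 antibody plus donor/acceptor beads, 10 min dark.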
Sfp PPTase inh: qHTS Assay for Inhibitors of Bacillus subtilis Sfp phosphopantetheinyl transferase (PPTase); Biochemical Sfp PPTase activity, qHTS; Potency, µM, inactives show largest response in the series, negative = inhibition, most hits filed as inhibitors; actives 3.5% (n = 310,000);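 further: the enzyme is Sfp with the accession as filed and its product quenches rhodamine fluorescence; 0% = enzyme reaction without inhibitor and -100% = no enzyme wells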
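Step 1, compound plus 15 nM Sfp-PPTase, 15 min, room temperature. Step 2, add rhodamine-CoA (5 uM) and BHQ-2-YbbR (12.5 uM). Step 3, read 525/598 nm fluorescence at 0 and 30 min.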
BAZ2B inh: qHTS Assay for Inhibitors of BAZ2B | Bromodomain adjacent to zinc finger domain protein 2B (Homo sapiens), Q9UIF8 | AlphaScreen BAZ2B-H3K14Ac peptide displacement | Potency, µM (top dose mostly 114 µM), inactives show at the highest dose activity change, negative = inhibition, hits mostly inhibitors | actives 4.4% (n = 360,000) | AID 504333, 2011; further: on the % scale 0 is the no-effect control and ±100 the full control effect; nearly all actives have a fitted effect of over 60% in size
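BAZ2B (50 nM) with biotin-H3(5-23)K14Ac peptide (50 nM) in PBS pH 7.4, 0.01% Tween-20, preformed 30 min, then compound 30 min at room temperature; top concentration 110uM. AlphaScreen streptavidin donor/nickel chelate acceptor beads (10 ug/mL final), 20 min dark, signal read.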
JMJD2A Tudor: qHTS Assay for Inhibitors of JMJD2A-Tudor Domain. Lysine-specific demethylase 4A (Homo sapiens), O75164. AlphaScreen JMJD2A-Tudor / H3K4me3 peptide binding. Potency, µM (titrated, usually from 114 µM), for the others: at the highest dose activity change, negative = inhibition, actives largely listed as inhibitors. actives 4.4% (n = 390,000). AID 504339, 2011; further: on the % scale 0 is the no-effect control and ±100 the full control effect; nearly all actives have a fitted effect of over 50% in size
HP1b chromo inh: HTS for Inhibitors of HP1-beta Chromodomain Interactions with Methylated Histone Tails; AlphaScreen HP1-beta / biotin-H3K9me3 peptide binding; Potency, µM (titrated, usually from 114 µM), for the others: at the top dose activity change, negative = inhibition, usual class: inhibitors; actives 0.56% (n = 390,000); AID 540317, 2011; further: nearly all actives have a fitted effect of over 70% in size
Target sequence (P83916 whole entry, looked up): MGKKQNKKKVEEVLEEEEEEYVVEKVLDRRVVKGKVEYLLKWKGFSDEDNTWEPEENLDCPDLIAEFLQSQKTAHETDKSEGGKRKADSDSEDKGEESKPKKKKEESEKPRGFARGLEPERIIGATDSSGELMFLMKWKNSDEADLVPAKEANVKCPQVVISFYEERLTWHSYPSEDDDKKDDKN
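Compound inhibition of the preformed complex between 50 nM HP1-beta and 50 nM biotinylated H3K9me3 peptide was read by AlphaScreen. Buffer was PBS pH 7.4 with 0.01% Tween-20. Incubations ran 30 min at room temperature, with 10 ug/mL donor/acceptor beads.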
* = called active by the depositor; u = inconclusive; x = no result given; [ ] = another dose, or the depositor's remark. The call rests on the fitted dose curve; in most records, active means well fitted curve in the direction sought with a large enough effect; inconclusive means small, poorly fitted or top-dose-only effect, or another doubt; inactive means no such curve, though single readings can be large; an effect the other way counts as inactive or inconclusive. Potency means the concentration at half of the fitted maximal effect.

SMILES	L3MBTL1 inh	G9a inh	Sfp PPTase inh	BAZ2B inh	JMJD2A Tudor	HP1b chromo inh
CS(=O)(=O)Nc1cccc(-c2cncnc2Nc2ccc(F)cc2)c1	x	-3.2%[0.501 µM]	-29.3%	x	x	x
Cn1c(=O)[nH]c(NC2CCCCC2)c(N=O)c1=O	12.4%	u	-3.2%	u	89.1µM*	44.6%
COc1cc(/C=N/Nc2ncc(C(F)(F)F)cc2Cl)cc(OC)c1O	5.9%	2.2%[2.33 µM]	89.1µM*	-5.8%	-31.7%	9.0%
Oc1ccc(Br)cc1CN1CCCCCCC1	x	u	-5.9%	50.1µM*	6.31µM*	-16.2%
O=C(NCc1ccc(F)cc1)C(c1ccco1)N(C(=O)c1csnn1)C1CC1 (stereo not given)	x	10.8%	22.8%	1.3%	0.7%	28.2%
Cc1cc(NC(=O)CSc2ccc(F)cc2)no1	x	15.6%[59 µM]	14.0%	-9.8%	-4.2%	42.4%
CC1(C)OCC(COC(=O)Nc2cccnc2)([N+](=O)[O-])CO1	0.0%	5.8%	15.2%	-2.6%	-7.8%	42.6%
CC1=CC(c2ccccc2)n2nc(N3C(=O)CCC3=O)nc2N1 (stereo not given)	-4.8%	20µM*	-7.6%	u	79.4µM*	35.3%
CCN1N=C(C)C=C(c2ccccc2)n2c1nc1ccccc12	-4.0%	79.4µM*	14.1%	-17.4%	-12.4%	25.1%
CC(C)NC(=O)C(C)Oc1ccc(S(=O)(=O)NCc2ccc3c(c2)OCO3)cc1 (stereo not given)	-8.5%[2.29 µM]	-28.0%[0.501 µM]	26.9%	-4.1%	-5.5%	13.9%
Cc1cccc(OC(=O)Cn2c(C(F)(F)F)nc3ccccc32)c1	3.2%	64.2%	-10.1%	11.0%	u	27.1%
COC(=O)C1=C(C)N(CCc2c[nH]c3ccccc23)C(=O)/C1=C\N(C)C	0.6%	u	17.8µM*	-4.6%	-32.5%	6.9%
Cc1nc(C)c(-c2csc(Nc3ccc(F)cc3)n2)s1	-14.6%	20µM*	-30.5%	u	u	u
CCOc1ccc(NC(=O)CN(C)C(=O)c2cc(-c3ccco3)nc3ccccc23)cc1OCC	x	x	x	x	-2.7%	10.0%
CN1/C(=C\C=C2/SC(=S)NC2=O)C(C)(C)c2ccccc21	-28.7%	7.94µM*	u	7.94µM*	u	u
CC(=O)c1ccc(NC(=O)CN2C(=O)CCc3cc(S(=O)(=O)N4CCC(C)CC4)ccc32)cc1	x	-2.8%[59 µM]	x	u	u	u
CCCn1c(=O)c2sccc2n2c(CCCC(=O)N3CCN(c4cccc(Cl)c4)CC3)nnc12	x	5.8%[59 µM]	x	-19.1%	-27.1%	47.0%
CCCC[n+]1ccn(-c2nc3ccccc3nc2[N-]S(=O)(=O)c2cccs2)c1	-17.2%	24.7%[59 µM]	35.5µM*	-10.7%	-13.9%	15.6%
CC1CCCC(C)N1/N=C/c1ccc(O)c(O)c1 (stereo not given)	x	3.55µM*	44.7µM*	u	22.4µM*	u
Cc1ccc(NCc2ccccc2O)cc1	x	-5.6%[2.33 µM]	-4.3%	u	u	-4.3%
CN1CCc2c1nc1ccccc1c2N (tested in a mixture with another compound)	x	79.4µM*	4.3%	20.2%	-9.5%	35.5%
CCCC[C@@H]1C[C@H]1C(NC(=O)c1ccco1)c1ccccc1C(F)(F)F (stereo not given in full)	x	x	23.0%	x	x	x
CCc1ccccc1NC(=O)NC(C)c1ccc2c(c1)OCO2 (stereo not given)	x	15.4%	17.8%	2.8%	-9.2%	41.5%
C=CCn1c(O)c(N=Nc2ccccc2C)c2ccccc21	-0.9%	3.98µM*	25.1µM*	-37.0%	u	u
O=C(CN1CCOCC1)Nc1ccc(C2CCCCC2)cc1	0.4%	-12.2%[59 µM]	-7.1%	-5.7%	-16.0%	31.5%
SMILES	L3MBTL1 inh	G9a inh	Sfp PPTase inh	BAZ2B inh	JMJD2A Tudor	HP1b chromo inh
Cc1ccc(NC(=O)C[n+]2cc(-c3ccc(C)cc3)n3c2CCC3)cc1	6.6%	-48.8%	13.4%	3.8%	8.91µM*	16.7%
O=C(/C=C/c1ccc(Cl)c([N+](=O)[O-])c1)Nc1ccc(N2CCCC2)c(Cl)c1	-6.8%	-3.5%[59 µM]	6.8%	-16.0%	-1.0%	24.0%
Cc1ccccc1OCc1nnc(SCC(=O)O)n1-c1cccc(Cl)c1	-0.6%	8.9%	14.3%	-5.9%	-10.6%	22.4%
COc1ccc(C(=O)COC(=O)C2CCC(=O)N2)cc1 (stereo not given)	x	1.4%	18.9%	-9.8%	-12.7%	5.4%
CCOC(=O)C1CCCN(C/C=C/c2ccccc2)C1 (stereo not given)	5.1%	39.8µM*	-11.1%	u	22.4µM*	u
CCOC(=O)N1CCC(N2Cc3cccc(C(=O)NCC4CCN(CC(C)C)C4)c3C2=O)CC1 (stereo not given)	x	50.1µM*	-17.1%	9.3%	-15.5%	10.5%
COc1ccc2[nH]c(C)c(CCNc3ccc(C(F)(F)F)cc3[N+](=O)[O-])c2c1	-23.5%	11.2µM*	15.5%	28.2µM*	22.4µM*	u
COC(=O)C1=C(C(=O)OC)SC2(S1)C(C(=O)OC)=C(C(=O)OC)SC1=C2c2cccc(C)c2NC1(C)C	x	31.6µM*	2.8%	u	u	-21.7%
Cn1cc(P(=O)(c2ccccc2)c2ccccc2)c2ccccc21	x	x	x	x	-15.0%	x
COC(=O)CN1C(=O)CSc2ccc(S(=O)(=O)Nc3ccccc3)cc21	x	-6.7%[59 µM]	x	-9.0%	-11.4%	16.2%
COc1ccccc1N1CCN(C(=S)Nc2ccc3nc(N4CCOCC4)cc(C)c3c2)CC1	x	56.2µM*	-11.3%	x	u	u
Cc1cc(C)c2nc(N3CCN(C(=O)c4ccco4)CC3)sc2c1	-2.6%	-5.1%[0.501 µM]	x	u	-19.9%	-3.2%
CN(C)c1ccc(C(CNS(=O)(=O)c2ccc(Cl)cc2)N2CCOCC2)cc1 (stereo not given)	x	u	x	39.8µM*	u	-18.0%
